GCN5L2 inh = GCN5L2 (KAT2A) acetyltransferase inhibition. actives 0.21% (n = 390,000). AID 504327. Q92830. Potency, µM (titrated, usually from 58.9 µM), hits mostly inhibitors. GCN5L2 HAT assay, ThioGlo1 CoA-SH fluorescence
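Fluorescence readout, Ex340nm/Em540nm: ThioGlo1 (50uM final) reacts with free CoA thiol released as 20nM GCN5L2 acetylates H3(1-25) peptide (75uM) using acetyl-CoA (70uM). Compound and enzyme sat 15 min beforehand; 20 min room-temperature reaction.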
VDR inh = blocks the human vitamin D receptor | VDR-SRC2-3 peptide fluorescence polarization, 2 h | actives 0.93% (n = 400,000) | Potency, µM, hits mostly inhibitors | AID 504847
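The screen uses fluorescence polarization to detect compounds that interfere with recruitment of the SRC2-3 coactivator peptide to VDR; plates are read after 2 h at room temperature.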
PLK1 PBD inh = inhibitors of human PLK1 polo-box domain binding | P53350 | Plk1 PBD binding of FITC phosphopeptide, fluorescence polarization | Potency, µM, actives largely listed as inhibitors | actives 2.8% (n = 360,000) | AID 720504; further: series mostly up to about 57 µM; nearly all actives have a fitted effect of over 65% in size
PI4K2A block = PI4K2A (human) kinase inhibition; Q9BTU6; purified PI4K2A, ADP-Glo luminescence, 1 h; stronger effect = lower value; activity change, negative = inhibition, % at 76.9 µM; actives 0.13% (n = 420,000); AID 1346378; in the data active means activity change below about -50%; inconclusive means mostly about -30% to -49%
Target sequence (Q9BTU6 whole entry, looked up): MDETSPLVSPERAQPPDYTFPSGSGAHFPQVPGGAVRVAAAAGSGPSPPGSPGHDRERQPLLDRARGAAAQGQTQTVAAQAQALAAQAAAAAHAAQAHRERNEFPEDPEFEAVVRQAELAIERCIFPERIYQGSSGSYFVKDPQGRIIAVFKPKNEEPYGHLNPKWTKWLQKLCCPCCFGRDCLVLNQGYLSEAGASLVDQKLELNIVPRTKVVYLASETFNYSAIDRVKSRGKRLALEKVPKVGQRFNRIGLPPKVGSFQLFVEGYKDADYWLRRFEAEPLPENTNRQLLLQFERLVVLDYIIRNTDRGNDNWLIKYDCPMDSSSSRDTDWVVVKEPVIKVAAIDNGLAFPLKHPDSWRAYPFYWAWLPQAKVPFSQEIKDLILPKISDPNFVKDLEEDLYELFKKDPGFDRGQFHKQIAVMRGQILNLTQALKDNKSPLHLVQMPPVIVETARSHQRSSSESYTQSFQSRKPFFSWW
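ADP-Glo luminescence measured ADP generated by PI4K2A enzyme (4 ug/mL before mixing) with 1.2 mM PI substrate (pre-mix) and 300 microM ATP (pre-mix). Tris pH7.5 buffer with MgCl2, Triton X-100; 1 h reaction at ambient temperature.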
GLS inh = inhibitors of human glutaminase (GLS); O94925; GLS enzymatic activity, qHTS titration; Potency, µM (top dose mostly 45.5 µM), actives largely listed as inhibitors; actives 0.21% (n = 410,000)
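Coupled fluorescence readout: glutamate oxidase/HRP/Amplex Red detect glutamate formed by hKGA from L-glutamine (1 mM solution added). Buffer 45 mM KH2PO4 pH 8.2, 0.02% Tween-20; reads at t0 and 30 min RT.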
A number is an active result; i = inactive; ? = inconclusive; nt = no result shown; [ ] = another dose, or the depositor's remark. Sampled rows, rich in hits. Any-hit rate of the full collection: about 3.1%. Unless noted, the call rests on the fitted dose curve; in most records, active means well fitted curve in the direction sought with a large enough effect; inconclusive means small, poorly fitted or top-dose-only effect, or another doubt; inactive means no such curve, though single readings can be large; an effect the other way counts as inactive or inconclusive.

SMILES	GCN5L2 inh	VDR inh	PLK1 PBD inh	PI4K2A block	GLS inh
Cc1cccc(OC(=O)c2cncc(Br)c2)c1	i	i	26.7µM	i	i
O=C(Nc1ccc(N2CCOCC2)cc1)c1ccc2nc(-c3ccco3)c(-c3ccco3)nc2c1	i	i	i	i	i
CC1=C(C(=O)O)N2C(=O)C(NC(=O)C(N)c3ccc(O)cc3)C2SC1 (stereo unspecified)	i	?	nt	nt	nt
O=C1C=CC(=O)N1N(c1ccccc1)c1ccccc1	i	13µM	4.7µM	i	i
Cc1ccccc1CN1CCCCC(NC(=O)Nc2ccccc2)C1=O (stereo unspecified)	nt	nt	nt	i	nt
O=C1C(c2ccccc2)SC(=Nc2ccccc2)N1S(=O)(=O)c1ccccc1 (stereo unspecified)	i	89.1µM	16.8µM	i	i
Nc1nc(NCc2ccc(Cl)cc2)c2[nH]cnc2n1	nt	i	nt	nt	nt
COc1cccc(-c2nc(CS(=O)(=O)CC(=O)Nc3cccc(C(C)=O)c3)c(C)o2)c1	i	?	23.8µM	i	i
O=C1CSC(=S)N1/N=C/c1ccc(O)c(O)c1O	?	?	0.95µM	i	?
O=C1NC(=S)N/C1=C\c1ccccc1OCc1ccc(C(=O)O)cc1	i	i	i	i	i
Cc1ccc(-c2cc(C(=O)NN3CCOCC3)c3cc(Br)ccc3n2)o1	i	i	i	i	i
Cc1cccc(NC(=O)[C@H]2CC(=O)O[C@@H]2c2ccccc2)c1C	nt	nt	nt	i	nt
c1ccc(-c2c[nH]c3cccc(-c4cc5ccccc5o4)c23)cc1	nt	nt	nt	i	nt
Cc1ccc(S(=O)(=O)Nc2ccc3ccccc3c2[N+](=O)[O-])cc1	nt	i	30µM	i	i
Cc1cc(C(=O)CN2C(=O)c3cccc(N)c3C2=O)c(C)n1Cc1cccs1	i	i	3.36µM	i	?
COc1ccc(C(=O)O/N=C(\C)c2ccccc2)cc1	i	i	i	-95	i
CC(=O)c1cccc(OCC(O)CN2CCN(S(=O)(=O)c3c(F)cccc3F)CC2)c1 (stereo unspecified)	i	i	19µM	i	i
Cc1ccc(CNC(=O)CSCc2cccc(F)c2)cc1	i	?	21µM	i	?
Cc1cnc(C(=O)OCc2nc3ccsc3c(=O)[nH]2)cn1	i	i	i	i	14µM
CSc1nc2ccccc2n1CC(=O)Nc1ccccc1	i	i	i	i	i
O=C(NCCN1CCN(c2ccccc2)CC1)C1CCN(S(=O)(=O)c2cccc3nonc23)CC1	1.8µM	i	i	i	i
COc1ccc(N)c2c1C(=O)c1ccccc1C2=O	i	?	i	i	i
COc1c(CC=C(C)C)cc(C2CC(=O)c3c(O)cc(O)cc3O2)cc1CC=C(C)C (stereo unspecified)	?	i	i	i	i
CCCCOC(=O)CCCCCCCCC(=O)OCCCC	nt	nt	nt	i	nt
CCc1nc(-c2cc(S(=O)(=O)N3CCN(c4ccccc4F)CC3)ccc2OC)no1	i	i	nt	i	i
SMILES	GCN5L2 inh	VDR inh	PLK1 PBD inh	PI4K2A block	GLS inh
c1ccc(CNc2cc(-c3cccnc3)ncn2)cc1	i	i	nt	nt	nt
Cc1ccc(S(=O)(=O)N2CCCCC2)cc1	i	i	i	i	i
COC(=O)CSc1nc(N2CCCCC2)c2c(c1C#N)CCCC2	i	i	24µM	i	i
Cc1ccccc1CS(=O)(=O)c1ncc(Cl)c(C(=O)Nc2ccc(F)cc2)n1	i	i	18.9µM	i	i
O=C(CSc1nnc(SCC(=O)c2ccco2)s1)c1ccco1	i	i	16.8µM	i	i
O=C(NC(=S)Nc1ccc(S(=O)(=O)Nc2nccs2)cc1)c1ccccc1F	i	?	15µM	i	i
O=C(O)c1cc(N/N=C/c2ccc(-c3ccccc3)cc2)ccc1Cl	i	?	9.47µM	i	?
COc1ccc(NS(=O)(=O)c2ccc(F)c(Cl)c2)cn1	i	79µM	?	i	i
O=C(O)C1=C(CSc2nnnn2CS(=O)(=O)O)CS[C@@H]2[C@H](NC(=O)[C@H](O)c3ccccc3)C(=O)N12	i	39.8µM	nt	nt	?
CCCN1CNc2c(c(=O)[nH]c(=S)n2CCc2ccc(OC)cc2OC)C1	nt	i	nt	nt	nt
O=C(CNC(=O)c1ccccc1)Oc1cccc(Cl)c1	nt	i	7.5µM	i	i
O=C(Nc1nc(-c2ccccn2)cs1)c1cccc(S(=O)(=O)N2CCOCC2)c1	i	?	19µM	i	i
CCC(C(=O)N1CCN(c2ncccn2)CC1)c1ccccc1 (stereo unspecified)	i	i	24µM	i	i
CC(=O)c1c(O)cccc1O	i	i	nt	nt	nt
CCOc1ccc(C(=O)OC(C)CN2CCN(C)CC2)cc1 (stereo unspecified)	i	i	i	i	i
NC(=O)C1CCN(C(=S)NCCc2ccccc2)CC1	i	i	i	i	i
CCOc1ccc(/C=C2\SC(=S)N(CCC(=O)O)C2=O)cc1	i	i	i	i	i
COc1ccc(NC(=O)c2c(NCc3ccc(N(C)C)cc3)sc3c2CCC3)cc1	i	i	nt	i	i
CCOc1cc(S(=O)(=O)NCc2cccs2)ccc1Cl	i	i	26.7µM	i	i
Cc1ccc(NC(=O)c2sc(=S)n(-c3cc(C)ccc3F)c2N)cc1	i	89.1µM	11.9µM	i	i
O=C(CSc1ccc(-c2ccccn2)nn1)N1CCCC1	i	71µM	13µM	i	?
COc1ccc(C(=O)O/N=C(/c2ccccc2)c2ccncc2)cc1	i	?	i	i	i
COCC(=O)N1CC[C@H]2[C@@H]1c1cc(-c3cccc(OC)c3)ccc1N(C)[C@H]2CO	nt	nt	nt	i	nt
O=C1C(NC(=O)N2c3ccccc3C=Cc3ccccc32)CCCCN1Cc1cccc(C(F)(F)F)c1 (stereo unspecified)	nt	nt	nt	i	nt
COc1ccc(S[C@]2(C(=O)N3CCOCC3)CC(=O)N(C(=O)/C=C/c3ccccc3)[C@@H]2c2ccc(OC)cc2)cc1	nt	nt	nt	i	nt
SMILES	GCN5L2 inh	VDR inh	PLK1 PBD inh	PI4K2A block	GLS inh
Cc1ccc(-c2nnc(SCC(=O)Nc3ccc(OCc4ccccc4)cc3)n2-c2ccc(Cl)cc2)cc1	nt	nt	nt	i	nt
CN(CCNC(=O)c1cc2c(=O)n(C)c3ccccc3c2n1C)Cc1ccccc1	i	i	i	i	i
COc1cccc(C(=O)Nc2ccc(Oc3cccc(C(F)(F)F)c3)nc2)c1	i	i	i	i	i
Nc1nc(Sc2c([N+](=O)[O-])cc(C(F)(F)F)cc2[N+](=O)[O-])n[nH]1	?	32µM	2.4µM	i	i
COc1ccc(N2CCCN(CC(=O)Nc3ccc(Cl)cc3)CC2)cc1	nt	nt	nt	i	nt
CCN(c1ccccc1)c1nc(=O)c2cccnc2s1	i	i	i	i	i
Cc1ccc(C(=O)N[C@@H](C)CN2C3=NC[C@H](C(C)C)N3C[C@H]2Cc2ccc(O)cc2)cc1Br	i	i	27µM	i	i
CCOC(=O)COc1ccc(C)cc1C(=O)c1ccn2nc(-c3ccc(F)cc3)cc2n1	i	i	nt	i	i
Cc1n[nH]c(C)c1CCC(=O)N/N=C/c1cccc([N+](=O)[O-])c1	i	i	i	i	i

Bioassay records (PubChem BioAssay)
